The source of these data is PubChem BioAssay AID720566 (Broad Institute, 2013).

Structures are written as SMILES. Measured potencies and affinities stand elsewhere. The source made the active and inactive calls.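 The calls were made as follows: active = in all runs, an absorbance decrease of 25% or more of the average positive control decrease; inconclusive = runs conflict, with both active and inactive results; inactive = all runs inactive, opposite-direction effects included.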

Chain of Protein disulfide-isomerase A6 (Homo sapiens) (Q15084 whole entry, looked up): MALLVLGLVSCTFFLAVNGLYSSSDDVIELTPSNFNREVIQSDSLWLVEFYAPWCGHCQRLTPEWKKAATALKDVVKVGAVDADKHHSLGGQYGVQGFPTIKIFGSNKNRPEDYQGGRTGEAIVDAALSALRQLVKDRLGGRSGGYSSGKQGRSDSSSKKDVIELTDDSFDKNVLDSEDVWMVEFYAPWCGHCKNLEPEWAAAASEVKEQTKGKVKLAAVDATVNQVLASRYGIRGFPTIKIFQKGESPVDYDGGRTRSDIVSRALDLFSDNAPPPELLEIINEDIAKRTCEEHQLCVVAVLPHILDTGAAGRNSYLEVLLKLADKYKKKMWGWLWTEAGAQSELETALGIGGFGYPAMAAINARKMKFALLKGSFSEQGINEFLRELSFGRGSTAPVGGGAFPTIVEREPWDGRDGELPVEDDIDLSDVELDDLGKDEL

This assay concerns the target Protein disulfide-isomerase A6 (Homo sapiens) (UniProt Q15084). As to the kind of experiment: reduced insulin turbidity driven by ERp5 (PDIA6) – biochemical, absorbance 650 nm, cherry-picked samples, dose response (AID 720566).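 Also: negative values mean less insulin aggregation so ERp5 inhibition.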 The note with it: Recombinant ERp5 insulin aggregation; series mostly up to 35 µM.
As for `CCn1nc(/C=C/c2ccccc2)nc2c(=O)n(C)c(=O)nc1-2`, the outcome was inactive.

For `Cc1cc(OCC(=O)NCc2ccc(S(N)(=O)=O)cc2)c2c3c(c(=O)oc2c1)CCC3`, the outcome was inactive.

`COc1ccc(C#Cc2ccc([C@H]3[C@H](CO)N4CCCCN(C(=O)Cc5cccnc5)C[C@@H]34)cc2)cc1`: the outcome was inactive.

Turning to `C[C@H](CO)N1C[C@H](C)[C@@H](CN(C)C(=O)Oc2ccc3ccccc3c2)OCc2cn(nn2)CCCC1=O`, the outcome was inactive.
